Assay outcomes (PubChem)
GDH-TPI counter = GDH-TPI coupling enzyme inhibitors, primary screen, artefact control for M. tuberculosis FBA inhibitor project, biochemical, absorbance, full deck. inhibition, % at 4.8 µM. GDH-TPI coupled enzyme counterscreen, NADH absorbance. 1.2% of 360,000 active; in the data active = inhibition above about 30%;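 note: 0% = DMSO wells and 100% = wells lacking the enzyme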
Mtb bLac sens = beta-lactam sensitization of Mtb H37Rv, H37Rv. M. tuberculosis H37Rv growth with meropenem, percent inhibition. inhibition, % at 25 µM. 0.27% of 330,000 active. AID 434955, 2010; call rule not given here;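 note: growth measured after seven days incubation then overnight dye step; 0% = bacteria only wells and 100% = bacteria with antibiotic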
FBA Mtb inh = Mtb FBA enzyme inhibitors, primary screen, biochemical, fluorescence, strain H37Rv. AID 588726, 2011. Fructose-bisphosphate aldolase (Mycobacterium tuberculosis (strain ATCC 25618 / H37Rv)), …. purified M. tuberculosis FBA, fluorescence read-out. inhibition, % at 1 µM. 2.3% of 360,000 active; in the data active = inhibition above about 27%;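 note: 0% = vehicle and 100% = reference inhibitor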
Target sequence (P9WQA3 whole entry, looked up): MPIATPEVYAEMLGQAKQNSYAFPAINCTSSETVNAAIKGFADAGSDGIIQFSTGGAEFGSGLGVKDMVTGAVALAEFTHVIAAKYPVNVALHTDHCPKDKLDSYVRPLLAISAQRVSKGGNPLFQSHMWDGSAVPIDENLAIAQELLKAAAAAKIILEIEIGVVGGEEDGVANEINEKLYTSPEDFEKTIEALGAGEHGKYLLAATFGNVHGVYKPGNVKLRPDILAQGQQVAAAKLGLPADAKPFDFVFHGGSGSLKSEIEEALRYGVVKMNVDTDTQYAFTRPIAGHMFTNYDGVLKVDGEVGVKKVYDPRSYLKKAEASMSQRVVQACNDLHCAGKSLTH
DUSP3 inh = VHR1 phosphatase inhibitors, primary screen, biochemical, absorbance, uHTS. Dual specificity protein phosphatase 3 (Homo sapiens), P51452. recombinant VHR phosphatase, pNPP absorbance. inhibition, % at 13.3 µM. 0.52% of 290,000 active; in the data active = inhibition above about 50%
Target sequence (P51452 whole entry, looked up): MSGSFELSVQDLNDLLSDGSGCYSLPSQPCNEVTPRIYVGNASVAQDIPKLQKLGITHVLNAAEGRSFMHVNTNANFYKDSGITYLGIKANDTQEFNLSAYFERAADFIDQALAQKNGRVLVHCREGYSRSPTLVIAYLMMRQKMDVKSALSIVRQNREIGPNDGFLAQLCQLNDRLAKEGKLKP
Mtb hypoxia inh = PubChem AID 1159583; M. tuberculosis hypoxia-regulated fluorescent reporter, fluorescence; 0.1% of 300,000 active; fluorescence inhibition, % (no concentration beside the values); in the data active = fluorescence inhibition mostly above about 23%, no sharp cut-off; inactive = mostly below about 17%
An asterisk follows results filed as active; u = inconclusive; x = no result given; + = active, no number. The list is not random: actives were taken first. Their share in the collection is about 3.6%.

SMILES	GDH-TPI counter	Mtb bLac sens	FBA Mtb inh	DUSP3 inh	Mtb hypoxia inh
C=CCNc1oc(-c2cccs2)nc1C#N	28	-10	+	-4	2
Cc1ccc(/C=N/NC(=O)c2nnn(-c3nonc3N)c2CSc2ccccc2)o1	40*	-2	1	1	x
Cc1cccc(C(=O)OC2C(C)NS(=O)(=O)C3CC4C=C[C@]23O4)c1 (stereo partly specified)	x	x	x	x	0
O=C(CN(Cc1ccco1)S(=O)(=O)c1ccccc1)NN=Cc1ccccc1C(=O)O	x	x	x	x	0
CCOC(=O)N1CCN(C(=O)c2ccc3c(c2)N(Cc2ccc(F)cc2)CCS3)CC1	17	4	12	6	0
CSc1nc(SCC(=O)NCc2ccco2)c2c3c(sc2n1)COC(C)(C)C3	36*	u	18	22	9
O=C1CN(C(=O)COC(=O)c2ccccc2NCc2ccco2)c2ccccc2N1	14	-1	61*	31	13
c1ccc(-c2csc(-c3ccncc3)n2)cc1	2	25	5	52*	-3
CC(C)CCn1c(=O)c2ccccc2n2c(CCl)nnc12	13	93	4	14	36*
CCN1C(=O)C2C(c3ccc(-c4cccc(Cl)c4)cc3)N[C@@](CC(C)C)(C(=O)OC)C2C1=O (stereo partly specified)	x	x	x	x	3
COc1ccccc1C(=O)N=Nc1c(O)[nH]c2ccc([N+](=O)[O-])cc12	18	x	-1	-1	-16
Cc1[nH]nc2c1C(=NO)CC(c1ccccc1)C2 (stereo unspecified)	x	x	x	x	12
COCc1cc(C)nc(OCC(=O)N/N=C/c2ccc(O)cc2O)c1C#N	35*	-1	2	18	x
Cc1ccccc1NC(=O)C(C)SCc1ccccc1 (stereo unspecified)	11	-6	1	52*	9
CCOc1cc(C=NNC(=O)c2cccnc2)ccc1OCc1ccc(C(=O)OC)o1	x	x	x	x	-2
CCN(CC)c1ccc(N=Cc2c(O)[nH]c(=O)[nH]c2=O)cc1	35*	-10	-6	1	6
CNC(=O)C12CCC(C)(c3nc4cc(C)c(C)cc4nc31)C2(C)C (stereo unspecified)	16	-3	3	12	4
COCCCn1cnc2c(c1=O)c1nc3ccccc3nc1n2-c1ccccc1	7	59	7	-3	-2
CCCCCCSc1cccc(-c2nc3ccc(C)cn3c2NCc2ccccc2)c1	9	5	36*	x	17
Nc1nc(Nc2cccc(F)c2)nc2ccccc12	5	-6	-5	14	-12
CCOc1cc(C=C2C(=O)NC(=S)NC2=O)ccc1O	34*	x	1	x	16
Cc1ccc(C(=O)NC(=CC=Cc2ccccc2)C(=O)NCc2ccco2)cc1	x	x	x	x	5
O=C(COc1ccccc1Br)c1ccc(O)cc1O	44*	5	-1	19	-12
CC(C(=O)Nc1ccccc1N1CCOCC1)N1C(=O)C2CC=CCC2C1=O (stereo unspecified)	x	x	x	x	3
CCOc1cccc(OCC)c2c(C)[n+](CC3CCCO3)c(C)c1-2 (stereo unspecified)	2	9	-5	52*	-2
SMILES	GDH-TPI counter	Mtb bLac sens	FBA Mtb inh	DUSP3 inh	Mtb hypoxia inh
COCCNC(=O)c1cc2c3ccccc3n(C)c2s1	47*	7	3	32	7
O=C1NC(=S)SC1=Cc1ccccc1Cl	42*	x	2	x	11
COC(=O)C1=C(c2ccc(F)cc2OCc2ccccc2)CC2CCC1N2C(=O)NC1CCN(Cc2ccccc2)CC1 (stereo unspecified)	x	x	x	x	-11
COc1ccc(C=NNc2ncc(-c3ccccc3)cn2)c(OC)c1	x	x	x	x	12
COC(=O)C1=CC(C(=O)OC)C2C3=C(C(=O)C2(C)C)C(C)n2c(=O)n(-c4ccccc4)c(=O)n2C3C1 (stereo unspecified)	x	x	x	x	11
CCC1=C2CCC3C(=O)N(c4ccccc4)C(=O)C3C2[C@@]2(C)C(=NCC3CC3)OC(=O)N2C1=O (stereo partly specified)	x	x	x	x	3
COC(=O)C1=C(c2ccccc2OCc2ccccc2)CC2CCC1N2C(=O)NCc1ccc(OC)c(OC)c1 (stereo unspecified)	x	x	x	x	-5
COc1ccc(C(=O)N/C(=C\c2cn(C)c3ccccc23)C(=O)N2CCN(C)CC2)cc1	43*	-1	-1	2	-8
CCN1CC2C3C(=O)N(Cc4ccccc4)C(=O)C3[C@](CC)(C1=O)N2C(=O)c1ccccc1 (stereo partly specified)	x	x	x	x	18
C/C(=N\Nc1nccnc1Cl)c1ccc(O)c(C)c1	44*	0	2	26	x
COc1ccccc1-c1nc(C(=O)NCC2CCCO2)cc2c1[nH]c1ccccc12 (stereo unspecified)	7	-3	24	25	x
CCCCN1C(=S)NCC1Cc1cccc2ccccc12 (stereo unspecified)	x	x	x	x	7
COCCCNC(=O)Cn1nc(-c2ccc(C)cc2)ccc1=O	8	1	8	31	4
CC(NC(=O)c1ccc(NS(C)(=O)=O)cc1)c1ccccc1 (stereo unspecified)	-2	-19	-3	17	5
Nc1ccc(Cl)c(Cl)c1	3	x	3	x	x
CC1CCCCN1Cc1c(O)ccc2c(=O)c(-c3nc4ccccc4s3)c(N)oc12 (stereo unspecified)	61*	82	21	0	6
Cc1cc(=O)oc2cc3c(cc12)CCCN3	17	-4	+	10	0
COc1ccc2cc3cc(C(=O)NCCN4CCN(c5ccccc5F)CC4)oc3nc2c1	34*	89	+	39	x
COc1ccc2c(COC(=O)CNS(=O)(=O)c3ccccc3)cc(=O)oc2c1	14	-6	119*	x	10
COc1ccc(N2C(=O)N3C(c4cccc(C)c4)C4C(=O)N(Cc5ccccc5)C(=O)C4[C@]3(Cc3ccccc3)C2=O)cc1 (stereo partly specified)	x	x	x	x	7
O=C(NCc1cccnc1)c1sc2cc(Cl)ccc2c1Cl	-1	53	1	50*	7
CCCCCCC=Cc1ccc(C2C3C=CCC(C)C3C(=O)N2Cc2ccccc2)c(F)c1 (stereo unspecified)	x	x	x	x	16
CCCOc1ccccc1OCC(=O)N1CCN(S(=O)(=O)c2ccc(Cl)cc2)CC1	8	-7	-4	x	32*
Cc1cc(NN=Cc2ccncc2)c([N+](=O)[O-])cc1[N+](=O)[O-]	x	x	x	x	7
COc1ccc(N2CC(C(=O)N[C@@H](CC(C)C)C(=O)NC3CCCCC3)CC2=O)cc1 (stereo partly specified)	-3	-14	4	56*	1
SMILES	GDH-TPI counter	Mtb bLac sens	FBA Mtb inh	DUSP3 inh	Mtb hypoxia inh
N#C/C(=C\c1ccc(O)cc1)C(=O)NCc1ccccc1	22	-6	0	11	7
Cc1ccc(N(C)S(=O)(=O)c2c(C)[nH]c(C)c2C(=O)N2CCCC2)cc1	-8	u	-2	-15	-3
COc1cc(/C=N/NC(=O)c2cc(-c3ccccc3OC(C)C)nc3ccccc23)ccc1O	40*	-1	-3	8	x
O=C(O)CC(NNC(=O)c1ccccc1)C(=O)Nc1ccc([N+](=O)[O-])cc1 (stereo unspecified)	31*	-8	6	0	-1
Cc1cc2ccccn2c1C(=O)c1ccc(NN=Cc2ccc(C(=O)O)cc2)c([N+](=O)[O-])c1	x	x	x	x	-4
COc1ccc(/C=C/c2nc(C#N)c(NCCN(C)C)o2)cc1OC	28	0	15	-8	8
